Test results: PubChem BioAssay (Tox21)
Results filed as inconclusive are left out. Calls of active or inactive are those of the source. Unless noted, calls follow the shape of the full dose curve.

Columns and labels:
[1] = target: Gonadotropin-releasing hormone receptor (Homo sapiens) (UniProt P30968); assay: Human gonadotropin-releasing hormone receptor (GnRHR) small molecule agonists, calcium flux assay in GnRHR-HEK293 cells (AID 1920063); also: nearly all actives have a fitted effect of over 35% in size; also: potency is read from the fitted curve at half-maximal effect
Method in brief: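 We seeded human GnRHR-expressing HEK293 cells for 18 hours, loaded them with calcium dye for an hour at 37 C, added test compounds, and recorded fluorescence intensity kinetically for three minutes.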

[2] = target: KiSS-1 receptor (Homo sapiens) (UniProt Q969F8); assay: Human kisspeptin (KISS1R) small molecule agonists, calcium flux assay in KISS1R-HEK293 cells (AID 1920064; active = well fitted activation curve with a large enough effect in the repeat runs; also: potency is read from the fitted curve at half-maximal effect)
Method in brief: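 Kinetic calcium assay, 1 s sampling over 3 min at Ex/Em 480/540, in HEK293 cells engineered with human KISS1R; compounds delivered in DMSO after 1 h dye loading.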

[3] = G protein-coupled receptor (GPCR) small molecule agonists, calcium flux assay: HEK293 wild type cell line counter screen (AID 1920065)
Method in brief: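 Calcium-sensitive dye, loaded 1 h at 37 C into cells cultured 18 h, reports compound-evoked calcium release as fluorescence (Ex/Em 480/540), measured over 3 min. Agonist mode; 15-point titrations, triplicate.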

[4] = p53 small molecule agonists, cell-based qHTS assay with human liver microsomes (AID 1963577);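 also: p53 response element beta-lactamase reporter cells with liver microsomes plus NADPH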
Method in brief: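 Metabolically competent format: test substances, human liver microsomes and NADPH (both 0.5 mg/mL final) incubated with p53RE-bla cells 16 h at 37 C. Beta-lactamase reporter signal then quantified by fluorescence.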

[5] = p53 small molecule agonists, cell-based qHTS assay with rat liver microsomes (AID 1963578)
Method in brief: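 Each plate received p53RE-bla cells, then compound, then rat liver microsomes and NADPH (both 0.5 mg/mL final). Plates were held 16 h at 37 C, and beta-lactamase activity was detected with LiveBLAzer over 2 h.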

[6] = p53 small molecule agonists, cell-based qHTS assay with human liver microsomes: qHTS cell viability counter screen (AID 1963579); also: nearly all actives have a fitted effect of over 45% in size
Method in brief: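 Tox21 library compounds, delivered from DMSO stocks, were tested on p53RE-bla cells together with 0.5 mg/mL human liver microsomes and 0.5 mg/mL NADPH (final) over 16 h at 37 C; CellTiter-Glo luminescence served as the cytotoxicity measure.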

[7] = p53 small molecule agonists, cell-based qHTS assay with rat liver microsomes: qHTS cell viability counter screen (AID 1963580); also: nearly all actives have a fitted effect of over 45% in size
Method in brief: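 In HCT-116 cells carrying a p53 response element-bla reporter, compounds were metabolically activated in situ by rat liver microsomes with NADPH over 16 h. Cell ATP content then served as the cytotoxicity measure.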

[8] = p53 small molecule agonists, cell-based qHTS assay: qHTS cell viability counter screen (AID 1963581); also: nearly all actives have a fitted effect of over 45% in size
Method in brief: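 Following 5 h attachment, HCT-116 p53RE-bla cells took up compound for 16 h at 37 C; the reporter was read with B/G FRET substrate (2 h RT), and viability then via CellTiter-Glo ATP luminescence.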

[9] = target: 5-hydroxytryptamine receptor 2A (Homo sapiens) (UniProt P28223); assay: 5-hydroxytryptamine receptor 2A (HTR2A) small molecule antagonists, cell-based qHTS assay (AID 1963586); also: nearly all actives have a fitted effect of over 45% in size; also: potency is read from the fitted curve at half-maximal effect
Method in brief: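 Antagonist-mode intracellular calcium assay: DOI (4 nM) added after 5 min compound pre-incubation at room temperature to dye-loaded HTR2A-CHO cells. Fluorescence followed for 3 min, sampled every second.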

[10] = target: 5-hydroxytryptamine receptor 2A (Homo sapiens) (UniProt P28223); assay: 5-hydroxytryptamine receptor 2A (HTR2A) small molecule agonists, cell-based qHTS assay (AID 1963587); also: nearly all actives have a fitted effect of over 30% in size; also: potency is read from the fitted curve at half-maximal effect
Method in brief: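 HTR2A-CHO cells, plated 18 h at 37 C/5% CO2, dye-loaded 1 h at 37 C; compounds in DMSO added by pin tool (agonist mode). Intracellular calcium flux read as kinetic fluorescence on FDSS over 2 min at 1 s intervals.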

[11] = target: Muscarinic acetylcholine receptor M1 (Homo sapiens) (UniProt P11229); assay: Cholinergic receptor muscarinic 1 (CHRM1) small molecule antagonists, cell-based qHTS assay (AID 1963588); also: nearly all actives have a fitted effect of over 40% in size; also: potency is read from the fitted curve at half-maximal effect
Method in brief: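 CHRM1-CHO calcium-flux assay, antagonist mode. Cells were seeded 18 h, dye-loaded 1 h at 37 C and given compound for 5 min at RT, then acetylcholine was added at 50nM. FDSS fluorescence was read 3 min; 15 concentrations, three runs.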

[12] = target: Muscarinic acetylcholine receptor M1 (Homo sapiens) (UniProt P11229); assay: Cholinergic receptor muscarinic 1 (CHRM1) small molecule agonists, cell-based qHTS assay (AID 1963589); also: nearly all actives have a fitted effect of over 35% in size
Method in brief: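 Measures agonist-induced intracellular calcium rise. Stable human CHRM1 CHO line, 1 h dye load at 37 C, compounds from DMSO, kinetic fluorescence read.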

[13] = cAMP Responsive Elements (CRE) small molecule antagonists, cell-based qHTS assay (AID 1963591; active = well fitted inhibition curve with a large enough effect in the signal ratio in the repeat runs, not every such curve was filed as active; the % refers to the signal ratio)
Method in brief: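 HEK293T cells carrying a CRE-driven beta-lactamase reporter receive compound and NKH477 (0.25 uM final) for 3 h. Fluorescence from LiveBLAzer B/G FRET substrate is read after 2 h at room temperature.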

[14] = target: Beta-2 adrenergic receptor (Homo sapiens) (UniProt P07550); assay: Adrenergic beta2 receptor (ADRB2) small molecule antagonists, cell-based qHTS assay (AID 1963592); also: series mostly up to about 92 µM; nearly all actives have a fitted effect of over 50% in size
Method in brief: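 Cells (CHO, stable ADRB2 overexpression) incubated 18-20hr at 37C; compounds added from DMSO; agonist mix (1nM isoproterenol, 100uM IBMX, 25uM Ro-20-1724) added; 0.5hr RT; d2-cAMP and anti-cAMP-cryptate added; 1hr RT; 665/615 nm read.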

[15] = target: D(2) dopamine receptor (Homo sapiens) (UniProt P14416); assay: Dopamine D2 receptor (DRD2) small molecule agonists, cell-based qHTS assay (AID 1963594); also: nearly all actives have a fitted effect of over 35% in size
Method in brief: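 HEK293 cells stably expressing DRD2 were cultured 24 h at 37 C, then given Ro20-1724 (0.1 mM final) and compounds for 10 min at room temperature. NKH477 (200nM) was then added for 30 min. cAMP was read by HTRF.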

[16] = p53 small molecule agonists, cell-based qHTS assay (AID 1963582; active = well fitted activation curve with a large enough effect in the signal ratio in the repeat runs, not every such curve was filed as active; the % refers to the signal ratio)
Method in brief: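 In this cell-based concentration-response screen, a p53 response element drives beta-lactamase; cells received DMSO-borne compounds after 5 h culture and were incubated a further 16 h before FRET substrate development.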

[17] = cAMP Responsive Elements (CRE) small molecule agonists, cell-based qHTS assay (AID 1963590)
Method in brief: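 A CRE-responsive beta-lactamase reporter in HEK 293T cells was used. Treatment ran 3 h at 37 C; detection used LiveBLAzer B/G FRET substrate for 2 h at room temperature.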

[18] = target: D(2) dopamine receptor (Homo sapiens) (UniProt P14416); assay: Dopamine D2 receptor (DRD2) small molecule antagonists, cell-based qHTS assay (AID 1963595; active = well fitted inhibition curve with a large enough effect in the signal ratio in the repeat runs, with a control signal flat; the % refers to the signal ratio)
Method in brief: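 HEK293 cells stably expressing DRD2 were preincubated with 0.1 mM Ro20-1724, then with compound for 10 min at room temperature. Cells were stimulated with 200 nM NKH477 plus 12 nM quinpirole for 30 min, and cAMP was read by HTRF.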

[19] = target: Beta-2 adrenergic receptor (Homo sapiens) (UniProt P07550); assay: Adrenergic beta2 receptor (ADRB2) small molecule agonists, cell-based qHTS assay (AID 1963593);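 also: CHO cells stably overexpressing human ADRB2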
Method in brief: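 CHO cells stably over-expressing ADRB2 were plated overnight at 37C, then dosed with compounds plus a stimulation mix containing 100uM IBMX and 25uM Ro-20-1724 for 0.5hr at room temperature. cAMP was measured by HTRF competition, 1hr.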

[20] = Nuclear factor erythroid 2-related factor 2/antioxidant responsive element (Nrf2/ARE) small molecule agonists: luciferase reporter gene qHTS assay in human keratinocytes (AID 1919969); also: nearly all actives have a fitted effect of over 35% in size

Measured: Potency

Chain of D(2) dopamine receptor (Homo sapiens) (P14416 whole entry, looked up): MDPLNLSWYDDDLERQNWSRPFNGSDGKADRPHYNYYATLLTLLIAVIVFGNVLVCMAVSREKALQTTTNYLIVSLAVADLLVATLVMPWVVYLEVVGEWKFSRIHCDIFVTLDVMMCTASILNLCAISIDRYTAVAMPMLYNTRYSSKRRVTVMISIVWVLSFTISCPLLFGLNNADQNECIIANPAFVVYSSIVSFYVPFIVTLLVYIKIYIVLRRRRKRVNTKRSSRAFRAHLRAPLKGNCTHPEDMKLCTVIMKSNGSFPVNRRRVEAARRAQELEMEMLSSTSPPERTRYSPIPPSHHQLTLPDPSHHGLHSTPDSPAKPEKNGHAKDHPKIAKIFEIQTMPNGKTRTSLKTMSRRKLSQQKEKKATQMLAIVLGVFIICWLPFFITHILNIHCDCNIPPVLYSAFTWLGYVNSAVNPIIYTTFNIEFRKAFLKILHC
Chain of KiSS-1 receptor (Homo sapiens) (Q969F8 whole entry, looked up): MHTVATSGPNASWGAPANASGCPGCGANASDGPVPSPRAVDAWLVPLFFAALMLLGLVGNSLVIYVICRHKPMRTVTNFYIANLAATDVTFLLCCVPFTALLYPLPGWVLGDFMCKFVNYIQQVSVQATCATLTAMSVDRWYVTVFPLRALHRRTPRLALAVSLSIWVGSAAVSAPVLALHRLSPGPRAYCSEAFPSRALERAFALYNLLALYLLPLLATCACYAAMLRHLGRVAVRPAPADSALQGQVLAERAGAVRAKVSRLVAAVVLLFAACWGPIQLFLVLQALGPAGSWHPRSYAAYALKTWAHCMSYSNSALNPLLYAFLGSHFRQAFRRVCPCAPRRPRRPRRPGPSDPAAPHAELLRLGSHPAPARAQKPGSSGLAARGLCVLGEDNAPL
Chain of Gonadotropin-releasing hormone receptor (Homo sapiens) (P30968 whole entry, looked up): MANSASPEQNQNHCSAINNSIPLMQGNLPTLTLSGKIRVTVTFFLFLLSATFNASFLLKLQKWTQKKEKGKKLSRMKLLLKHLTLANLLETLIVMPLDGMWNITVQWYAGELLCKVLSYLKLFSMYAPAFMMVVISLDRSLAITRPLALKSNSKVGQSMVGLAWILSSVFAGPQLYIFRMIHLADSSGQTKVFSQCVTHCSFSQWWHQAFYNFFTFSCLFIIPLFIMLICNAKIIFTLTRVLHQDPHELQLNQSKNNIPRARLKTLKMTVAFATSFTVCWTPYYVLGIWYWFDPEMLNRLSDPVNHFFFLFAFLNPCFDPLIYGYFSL
Chain of Muscarinic acetylcholine receptor M1 (Homo sapiens) (P11229 whole entry, looked up): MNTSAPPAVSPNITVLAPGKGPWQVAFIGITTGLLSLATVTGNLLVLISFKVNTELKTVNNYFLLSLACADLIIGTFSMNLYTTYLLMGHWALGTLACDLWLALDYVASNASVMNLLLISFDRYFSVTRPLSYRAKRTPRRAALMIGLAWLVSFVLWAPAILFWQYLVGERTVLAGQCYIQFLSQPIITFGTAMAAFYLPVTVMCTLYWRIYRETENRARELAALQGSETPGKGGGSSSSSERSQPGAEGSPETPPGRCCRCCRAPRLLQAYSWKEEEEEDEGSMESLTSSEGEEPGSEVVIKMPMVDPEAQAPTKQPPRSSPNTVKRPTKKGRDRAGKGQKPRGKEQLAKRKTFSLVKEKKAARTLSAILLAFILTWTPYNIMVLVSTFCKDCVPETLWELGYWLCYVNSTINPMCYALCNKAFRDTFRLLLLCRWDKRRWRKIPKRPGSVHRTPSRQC
Chain of 5-hydroxytryptamine receptor 2A (Homo sapiens) (P28223 whole entry, looked up): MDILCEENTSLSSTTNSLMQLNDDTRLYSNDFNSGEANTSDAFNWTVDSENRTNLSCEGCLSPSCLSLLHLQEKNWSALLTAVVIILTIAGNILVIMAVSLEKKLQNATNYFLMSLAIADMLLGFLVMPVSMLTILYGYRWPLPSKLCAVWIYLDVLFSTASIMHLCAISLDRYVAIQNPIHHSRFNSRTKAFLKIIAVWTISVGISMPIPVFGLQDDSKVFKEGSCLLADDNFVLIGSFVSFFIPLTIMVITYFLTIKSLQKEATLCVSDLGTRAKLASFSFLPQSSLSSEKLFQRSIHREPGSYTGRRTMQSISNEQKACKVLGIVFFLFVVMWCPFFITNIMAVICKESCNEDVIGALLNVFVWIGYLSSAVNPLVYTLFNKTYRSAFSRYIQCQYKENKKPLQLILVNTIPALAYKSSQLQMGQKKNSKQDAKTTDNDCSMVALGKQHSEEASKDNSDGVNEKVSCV
Chain of Beta-2 adrenergic receptor (Homo sapiens) (P07550 whole entry, looked up): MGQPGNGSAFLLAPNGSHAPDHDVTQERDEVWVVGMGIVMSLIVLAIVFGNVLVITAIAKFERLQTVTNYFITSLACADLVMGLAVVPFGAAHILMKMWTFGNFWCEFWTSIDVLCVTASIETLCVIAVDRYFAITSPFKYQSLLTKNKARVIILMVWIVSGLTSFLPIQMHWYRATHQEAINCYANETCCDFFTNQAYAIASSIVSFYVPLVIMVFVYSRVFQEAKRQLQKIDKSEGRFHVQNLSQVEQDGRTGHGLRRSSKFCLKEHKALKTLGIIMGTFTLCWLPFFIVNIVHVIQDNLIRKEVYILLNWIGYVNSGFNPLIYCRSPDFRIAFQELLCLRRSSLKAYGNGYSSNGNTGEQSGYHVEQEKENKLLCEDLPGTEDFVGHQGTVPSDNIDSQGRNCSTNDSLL

CC(C)Br
inactive: [1] | [2] | [3] | [4] | [5] | [6] | [7] | [8] | [9] | [10] | [11] | [12] | [13] | [14] | [15]

CCC(C)c1cc(C(C)(C)C)cc(-n2nc3ccccc3n2)c1O (stereo not drawn)
inactive: [1] | [2] | [3] | [4] | [5] | [6] | [16] | [9] | [10] | [12] | [17] | [13] | [14] | [15] | [18]

ClC1=C(Cl)[C@]2(Cl)[C@H]3[C@H]([C@H]4C=C[C@H]3C4)[C@@]1(Cl)C2(Cl)Cl
inactive: [1] | [2] | [3] | [4] | [5] | [6] | [7] | [8] | [16] | [9] | [10] | [11] | [12] | [13] | [14] | [15] | [18]

CC(c1ccc(O)cc1)(c1ccc(O)cc1)c1ccc(O)cc1
active: [9] 23.7 µM | [10] 49 µM
inactive: [1] | [2] | [3] | [5] | [6] | [7] | [11] | [12] | [14] | [19] | [15] | [18]

N#CCCC(Br)(C#N)CBr (stereo not drawn)
active: [1] 38.9 µM | [2] 54.9 µM
inactive: [3] | [4] | [5] | [6] | [7] | [8] | [9] | [11] | [17]

CCCCC(O)(Cn1cncn1)c1ccc(Cl)cc1Cl (stereo not drawn)
inactive: [20] | [2] | [3] | [4] | [5] | [6] | [8] | [9] | [11] | [12] | [15]

COc1cc(OC)c(OC)cc1C=O
inactive: [20] | [2] | [3] | [6] | [16] | [9] | [10] | [11] | [12] | [17]

CCc1nn(C)c(C(=O)NCc2ccc(C(C)(C)C)cc2)c1Cl
inactive: [20] | [2] | [3] | [4] | [11] | [12] | [14] | [19]

CCOC(=O)[C@]1(c2ccccc2)Oc2ccccc2[C@@H]1N
inactive: [1] | [2] | [3] | [6] | [7] | [8] | [9] | [10] | [12] | [15]
active: [11] 8.4 µM

Oc1c(I)cc(I)cc1I
active: [9] 42.1 µM
inactive: [1] | [2] | [3] | [4] | [6] | [12] | [13] | [14] | [15] | [18]
